Screening data deposited in PubChem BioAssay by The Scripps Research Institute Molecular Screening Center.
DAX1 inh-1 – DAX1 (NR0B1) inhibitors, primary screen, cell-based, HEK293, Gal4-DAX1, luciferase luminescence. Nuclear receptor subfamily 0 group B member 1 (Homo sapiens), P51843. HEK293 Gal4-DAX1 luciferase reporter. inhibition, % at 6.75 µM. hit rate 0.99% among 340,000. AID 504766, 2011;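 active = inhibition above the mean over all tested compounds plus 3 SD, cut at about 4.2% in these data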;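 note: 0% = DAX1-transfected cells with DMSO and 100% = empty-vector control cells with DMSO; inhibition shows as a rise in luminescence from relieved DAX1 repression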
ssDAF12 agonist – S. stercoralis DAF-12 nuclear receptor activators, primary screen, cell-based, luminescence, HEK293, GRIP1 co-expression, lit1-tk-luc; Nuclear hormone receptor DAF-12 (Strongyloides stercoralis); HEK293 ssDAF-12/GRIP1 lit1-tk-luc reporter; % of 3 µM dafachronic acid response; activation, % at 6.8 µM; hit rate 1% among 370,000;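 active = activation above the mean over all tested compounds plus 3 SD, cut at about 0.9% in these data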;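 note: 0% = DMSO-only wells and 100% = 3 µM delta7-dafachronic acid wells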
hgDAF-12 ag – H. glycines DAF-12 receptor agonists, primary screen, cell-based, luminescence, HEK293, GAL4 fusion, UAS-luciferase. Nuclear hormone receptor DAF-12 (Heterodera glycines), GAL4 fusion. HEK293 GAL4-hgDAF12 UAS-luciferase reporter, agonist luminescence; normalized to butyrate control. activation, % at 6.8 µM. hit rate 1.8% among 370,000;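 active = activation above a cutoff set at the mean of all screened compounds plus 3 SD, cut at about 10% in these data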;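 note: 0% = DMSO wells and 100% = sodium butyrate wells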
hcDAF12 agonist – H. contortus DAF-12 nuclear receptor activators, primary screen, cell-based, luminescence, HEK293, lit1-tk-luc reporter; hit rate 1.4% among 370,000; HEK293 hcDAF-12 lit1-tk-luc reporter; 0% DMSO, 100% Δ7-dafachronic acid; activation, % at 6.8 µM;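 active = activation above the mean of all tested compounds plus 3 SD, cut at about 5.5% in these data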;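 note: 100% = response to 3 µM Δ7-dafachronic acid high control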
DAX1 inh-2 – DAX1 (NR0B1) inhibitors on StAR promoter, primary screen, cell-based, luminescence, SF-1 (NR5A1), full-length DAX-1. HEK293T StAR-luciferase reporter, SF-1/DAX-1 repression relief. inhibition, % at 6.8 µM. hit rate 1.1% among 370,000;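 active = inhibition above the mean over all tested compounds plus 3 SD, cut at about 3.6% in these data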;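 note: 0% = DAX-1 cells with DMSO and 100% = cells lacking DAX-1 with DMSO; higher inhibition means more luminescence from relief of DAX-1 repression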
hgDAF12 ag – H. glycines DAF-12 receptor agonists, confirmation, cell-based, luminescence, HEK293, GAL4-LBD fusion. shares compounds with hgDAF-12 ag. HEK293 GAL4-hgDAF12 luciferase reporter, agonist mode; percent of butyrate response. activation, % at 6.8 µM. hit rate 80% among 3,300;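 active = mean activation over triplicate wells above the hit cutoff derived from the earlier primary screen, cut at about 11% in these data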;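 note: 0% = DMSO low control and 100% = 2 mM sodium butyrate high control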
LXR ag 2 – LXR agonists, Gal4 luciferase reporter, confirmation, counter-screen for hgDAF-12 agonist project, cell-based, luminescence, HEK293, H. glycines campaign | 24 h | activation, % at 6.8 µM | 3,300 tested, under 10 active | shares compounds with hgDAF-12 ag | AID 743051, 2013;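 active = mean activation of the triplicate above a set limit carried over from the primary screen, none filed active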
Target sequence (P55055 whole entry, looked up, the tested form may be a part): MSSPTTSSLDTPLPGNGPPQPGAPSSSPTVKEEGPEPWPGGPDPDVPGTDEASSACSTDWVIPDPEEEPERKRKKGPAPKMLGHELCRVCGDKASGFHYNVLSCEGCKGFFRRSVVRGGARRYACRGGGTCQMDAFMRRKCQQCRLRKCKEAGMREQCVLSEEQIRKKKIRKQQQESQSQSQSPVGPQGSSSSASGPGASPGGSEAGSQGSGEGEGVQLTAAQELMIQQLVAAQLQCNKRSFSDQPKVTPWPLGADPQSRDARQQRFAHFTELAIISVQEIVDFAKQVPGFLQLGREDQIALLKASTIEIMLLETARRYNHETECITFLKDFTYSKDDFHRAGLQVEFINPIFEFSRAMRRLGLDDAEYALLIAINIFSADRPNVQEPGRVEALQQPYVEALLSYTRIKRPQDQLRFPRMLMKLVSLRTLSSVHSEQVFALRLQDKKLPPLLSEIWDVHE
Numbers without * were called inactive. Compounds with a hit are over-represented: about 4.1% of the library has one in this group of screens.

What do the screens show for `O=C(Nc1ccc(N2CCOCC2)cc1)c1nc2ccccc2s1`?
DAX1 inh-1: 2; ssDAF12 agonist: 0; hgDAF-12 ag: 18*; hcDAF12 agonist: 4; DAX1 inh-2: 4.3*; hgDAF12 ag: 15*; LXR ag 2: 1

How did CCCNC(=O)c1oc2ccc3c(c2c1C)C(=O)CC(C)(C)O3 do in these assays?
DAX1 inh-1: 0; ssDAF12 agonist: 0; hgDAF-12 ag: 16*; hcDAF12 agonist: 3; DAX1 inh-2: 3; hgDAF12 ag: 13*; LXR ag 2: 1

Results for c1nc(NC[C@@H]2CCCO2)c2cc(-c3ccc4c(c3)OCO4)ccc2n1 ?
ssDAF12 agonist: -1; hgDAF-12 ag: 6; hcDAF12 agonist: 0

Results for COc1cc(/C=C/c2nnc3c4ccccc4ncn23)cc(OC)c1OC ?
DAX1 inh-1: -2; ssDAF12 agonist: -2; hgDAF-12 ag: -4; hcDAF12 agonist: -4; DAX1 inh-2: -2

Results for COc1cccc(CNC(=O)CN2CCCc3ccccc32)c1OC ?
ssDAF12 agonist: -1; hgDAF-12 ag: 2; hcDAF12 agonist: 0; DAX1 inh-2: -1

How did CC(C)(C)c1ccc(-c2noc(-c3ccno3)n2)cc1 do in these assays?
DAX1 inh-1: 8.3*; ssDAF12 agonist: 0.9*; hgDAF-12 ag: 13*; hcDAF12 agonist: 5; DAX1 inh-2: 2; hgDAF12 ag: 15*; LXR ag 2: 1

What do the screens show for `COc1ccc(CC(=O)Nc2ccc(/C(C)=N/NC(=O)c3ccc(OC)cc3OC)cc2)cc1`?
DAX1 inh-1: 0; ssDAF12 agonist: 0; hgDAF-12 ag: 2; hcDAF12 agonist: -2; DAX1 inh-2: 0

Results for COc1ccc(CC(=O)N2N=C(c3ccncc3)CC2(O)C(F)(F)F)cc1 (stereo unspecified) ?
DAX1 inh-1: -2; ssDAF12 agonist: -1; hgDAF-12 ag: -1; hcDAF12 agonist: -2; DAX1 inh-2: -2

Results for CC1CCN(C2=NC(=O)N(c3ccc(Br)cc3)C(=O)C2)CC1 ?
ssDAF12 agonist: 0; hgDAF-12 ag: 2; hcDAF12 agonist: 0; DAX1 inh-2: 0

Results for COc1ccc(C(O)c2nc(-c3cccs3)cs2)cc1 (stereo unspecified) ?
ssDAF12 agonist: -1; hgDAF-12 ag: -1; hcDAF12 agonist: 1; DAX1 inh-2: 0

How did CCOC(=O)C1(Cc2ccccc2Cl)CCN(C(=O)CN2CCOC2=O)CC1 do in these assays?
DAX1 inh-1: 2; ssDAF12 agonist: 0; hgDAF-12 ag: 17*; hcDAF12 agonist: 2; DAX1 inh-2: 2; hgDAF12 ag: 10; LXR ag 2: 0

What do the screens show for `O=C(NC1CCCCN(Cc2ccc(Cl)cc2)C1=O)c1ccc(F)cc1` (stereo unspecified)?
ssDAF12 agonist: -2; hgDAF-12 ag: 0; hcDAF12 agonist: -2; DAX1 inh-2: -1

Results for CCC(=O)Nc1cccc(NC(=S)NC(=O)c2cc3ccccc3o2)c1 ?
DAX1 inh-1: 2; ssDAF12 agonist: 1; hgDAF-12 ag: 16*; hcDAF12 agonist: 5; DAX1 inh-2: 2; hgDAF12 ag: 22*; LXR ag 2: 1

Results for COc1ccc(N2Cc3ccccc3C2=O)cc1 ?
DAX1 inh-1: -1; ssDAF12 agonist: 0; hgDAF-12 ag: 21*; hcDAF12 agonist: 4; DAX1 inh-2: 2; hgDAF12 ag: 16*; LXR ag 2: 1

How did CCCCNc1ncnc2c1cnn2-c1ccc(Cl)cc1 do in these assays?
DAX1 inh-1: -1; ssDAF12 agonist: 0; hgDAF-12 ag: 16*; hcDAF12 agonist: 1; DAX1 inh-2: 1; hgDAF12 ag: 24*; LXR ag 2: 1
